Screening data as filed in PubChem.
This is a sample that favours compounds with a hit; in the whole collection about 3.7% have one here.
NLRP3 yeast inh: NALP3 inflammasome inhibitors in reconstituted yeast, primary screen, luminescence, uHTS; inhibition, % at 10 µM; AID 2825, 2010; 330,000 compounds, 0.39% hits; Yeast reconstituted NLRP3/ASC/caspase-1, beta-gal luminescence, 24 h;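 active = inhibition of 50% or more; inactive = inhibition below 50%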;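 note: plate controls were induced DMSO wells for no effect and uninduced yeast grown without galactose for full effect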
TIM10 inh: growth inhibitors of isogenic TIM10 control yeast, primary screen, counter-screen for tim10-1 yeast inhibitor project, luminescence, uHTS | 330,000 compounds, 1.4% hits | S. cerevisiae TIM10 strain growth, BacTiter-Glo luminescence, 24 h | inhibition, % at 10 µM;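 active = inhibition of 40% or more at the single tested concentration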;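 note: wild-type TIM10 isogenic control strain grown at permissive 25 °C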
tim23-1 inh: growth inhibitors of tim23-1 mutant yeast, primary screen, luminescence, uHTS; inhibition, % at 20 µM; 330,000 compounds, 1.3% hits; S. cerevisiae tim23-1 growth, BacTiter-Glo luminescence, 24 h;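 active = growth inhibition of the mutant yeast at or above 50%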;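 note: temperature-sensitive mutant grown at 25 °C; plate controls were DMSO-treated mutant yeast for no effect and medium wells lacking yeast for full effect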
PfHsp90 yeast 2: growth inhibition of PfHsp90-expressing yeast, primary screen, antimalarial PfHsp90 inhibitor project, S. cerevisiae, BacTiter-Glo luminescence, single point, set 2. BacTiter-Glo ATP, 48 h; yeast lacking PDR1 and PDR3 efflux regulators. inhibition, % at 9.4 µM. 310,000 compounds, 0.32% hits;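 active = every replicate shows inhibition above about 80%, whatever the replicate mean, limit read from the data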;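 note: 0% = DMSO neutral controls and 100% = 20 µM radicicol positive controls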
tim10-1 inh: growth inhibitors of tim10-1 mutant yeast, primary screen, luminescence, uHTS; 330,000 compounds, 2.2% hits; S. cerevisiae tim10-1 ts strain growth, BacTiter-Glo, 24 h; inhibition, % at 20 µM; AID 463190, 2010;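 active = inhibition of at least 40%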;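 note: mutant grown at 25 °C; 0% = DMSO wells with yeast and 100% = wells holding no yeast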
tim10-1 confirm: growth inhibitors of tim10-1 mutant yeast, confirmation, single concentration, luminescence, S. cerevisiae; shares compounds with tim10-1 inh; S. cerevisiae tim10-1 ts strain growth, BacTiter-Glo, 24 h; inhibition, % at 20 µM; 7,400 compounds, 56% hits; AID 463213, 2010;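 active = inhibition of yeast growth at or above a set limit in either of two repeat tests at 20 µM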;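 note: tim10-1 mutant grown at permissive 25 °C to find synthetic lethal compounds; 0% = DMSO yeast wells and 100% = medium wells without yeast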
TIM10 conf: growth inhibitors of wild-type TIM10 yeast, confirmation, counter-screen for tim10-1 synthetic lethality project, single concentration, luminescence, S. cerevisiae | shares compounds with TIM10 inh | S. cerevisiae tim10 strain growth, BacTiter-Glo luminescence, 24 h | inhibition, % at 10 µM | 4,600 compounds, 63% hits;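 active = inhibition of yeast growth at or above a set limit in either of two replicates at 10 µM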;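 note: this counterscreen used the strain with wild-type TIM10; 0% = yeast with DMSO and 100% = medium wells lacking yeast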
Numbers without * were called inactive; x = no result given.

SMILES	NLRP3 yeast inh	TIM10 inh	tim23-1 inh	PfHsp90 yeast 2	tim10-1 inh	tim10-1 confirm	TIM10 conf
Cc1ccc(NCCC(=O)c2cccc([N+](=O)[O-])c2)c(C)c1	14.5	-4.1	23.0	-1.6	37.3	x	x
CCN(CC)CCn1c2ccccc2c2cnc(N)c(C#N)c21	9.6	85.9*	41.3	-44.9	67.1*	72.8*	85.5*
Cc1cccc(NC(=S)NNC(=O)c2csc3c2CCCC3)c1	32.7	43.1*	20.3	6.1	44.9*	45.0*	15.6
CN(CCc1cn[nH]c1)Cc1nc(Cc2ccccc2)no1	5.4	12.5	0.3	-2.3	8.9	x	x
COc1cc2c(cc1NS(=O)(=O)N1CCCC1)oc1ccccc12	-34.3	46.9*	37.1	13.5	42.7*	29.2	43.0*
O=S(=O)(c1ccccc1)c1ccc(NCc2ccco2)cc1	-26.6	42.2*	45.6	-52.6	43.1*	38.4*	39.1*
Cc1ccc(/C=N/NC(=S)NCCc2ccccc2)s1	11.8	10.0	-2.7	-1.3	-59.8	x	x
CN(C(=O)C1CCCCC1)C1CCS(=O)(=O)C1 (stereo unspecified)	24.1	-18.2	-4.9	x	-7.0	x	x
Cc1ccc(C(=O)N2c3ccccc3N(Cc3ccccc3)C(=O)C2(C)C)cc1	26.8	13.0	34.6	-5.6	24.2	x	x
CCN(CC)c1ccc(-n2cc3c(=O)n(C)c(=O)n(C)c3c2)cc1	25.2	45.7*	49.5	1.5	40.0*	31.0*	-3.1
O=C(CSc1oc(-c2ccco2)nc1S(=O)(=O)c1ccc(Cl)cc1)NCC1CCCO1 (stereo unspecified)	15.2	14.6	15.6	4.8	18.1	x	x
Cc1cc(C(=O)N(C)CC(=O)Nc2ccccc2C(F)(F)F)c(C)o1	5.8	3.1	11.0	x	17.2	x	x
COc1ccc(-c2cc(C(F)F)n3ncc(C(=O)Nc4cc(C)on4)c3n2)cc1	14.9	-6.7	-11.7	-57.6	20.0	x	x
CN(C(=O)c1ccc(NC(=O)Cc2ccc(NC(=O)C3CCCN(C(=O)C4CCC4)C3)cc2)cc1)C1CCCC1 (stereo unspecified)	x	x	x	0.4	x	x	x
O=C(Nc1cccc(C(F)(F)F)c1)c1ccc(Cn2cc(Br)cn2)o1	13.2	41.9*	45.4	2.5	42.7*	34.6*	43.4*
COc1ccc(C(=O)/C=C\c2ccc(NC(=O)c3cccs3)cc2)cc1	0.0	48.3*	20.3	10.7	43.3*	30.8*	40.1*
CC(C)c1ccc(/C=c2\sc3nc(-c4ccncc4)nn3c2=O)cc1	9.0	43.7*	47.2	16.2	49.3*	30.1*	4.2
COc1ccc(C(=O)OCC(=O)N2CCCCCC2)cc1S(=O)(=O)N1CCOCC1	14.7	3.2	4.9	5.7	1.9	x	x
CCN(CC)C(=O)c1ccc2c(c1[N+](=O)[O-])C(=O)c1ccccc1C2=O	38.6	52.9*	37.9	x	60.1*	44.1*	-25.9
O=c1c2cccc3c2c(nn1CN1CCOCC1)-c1ccccc1-3	-2.2	41.1*	25.1	-68.9	52.9*	24.6	51.5*
CN1/C(=C\C(=S)Nc2ccccc2)C(C)(C)c2ccccc21	9.3	48.5*	33.7	2.1	50.9*	47.2*	55.6*
O=C(COC(=O)c1ccc([N+](=O)[O-])s1)NC(=O)NCc1ccccc1	20.9	70.1*	-50.1	1.8	69.9*	51.8*	70.7*
CC(=O)N1c2ccc(S(=O)(=O)N(C)Cc3ccco3)cc2CC1C (stereo unspecified)	11.6	8.7	5.2	-7.5	6.8	x	x
Cc1cc(CNC(=O)c2cc(COc3ccc(F)c(F)c3)on2)nn1C	28.9	-0.5	6.0	-6.5	-1.1	x	x
Cc1onc(-c2ccccc2)c1C(=O)Nc1ccc(NC(=O)c2c(-c3ccccc3)noc2C)cc1	17.3	8.6	5.9	-3.6	9.8	x	x
SMILES	NLRP3 yeast inh	TIM10 inh	tim23-1 inh	PfHsp90 yeast 2	tim10-1 inh	tim10-1 confirm	TIM10 conf
N#Cc1ccccc1OCC(=O)Nc1cccc(S(=O)(=O)N2CCCC2)c1	8.1	10.4	25.6	9.7	14.1	x	x
O=C(COC(=O)c1ccc([N+](=O)[O-])s1)NCCc1ccccc1	22.5	46.3*	49.4	-8.6	50.4*	47.0*	57.2*
Cc1nc(C)c(-c2csc(Nc3cccc(O)c3)n2)s1	21.1	48.1*	24.0	-6.1	44.4*	24.6	31.1*
CCC(=O)Nc1ccc(N2CCCCC2)cc1	6.7	10.4	19.6	-4.6	5.8	x	x
Cc1nn(-c2ccc(F)cc2)c(Cl)c1C(=O)N(C)CC(=O)Nc1cccc(F)c1	5.3	5.8	24.8	x	14.1	x	x
NC(=O)CC(O)c1cccc(Cl)c1 (stereo unspecified)	-4.3	5.5	6.5	-7.5	-2.1	x	x
Cc1ccccc1CNC(=O)C(=O)NCCC1CCCCN1S(=O)(=O)c1cccs1 (stereo unspecified)	17.2	11.5	18.4	35.1	29.2	x	x
CCOC(=O)c1ccc(N2C(=O)CC(SCC(=O)Nc3ccc(S(N)(=O)=O)cc3)C2=O)cc1 (stereo unspecified)	23.4	41.4*	22.2	16.7	51.1*	45.0*	46.5*
O=C(CN1CCN(C(=O)c2ccco2)CC1)N1CCc2[nH]c3ccccc3c2C1	20.7	3.9	-9.2	x	-15.0	x	x
O=C(Cn1c2ccc(F)cc2c2nc3n(c(=O)c21)CCS3)Nc1ccccc1F	-0.4	52.4*	17.1	x	51.1*	43.8*	42.0*
C=CCNc1nnc(SC2CC(=O)N(c3ccc(OC)cc3)C2=O)s1 (stereo unspecified)	15.2	40.2*	37.1	5.1	67.2*	61.0*	45.8*
COc1ccc(C(=O)Cn2c(C(=O)/C=C/c3ccccc3)nc3ccccc32)cc1	10.4	41.5*	18.6	-18.5	49.4*	43.5*	35.5*
CC1=CC(C)(C)Nc2ccc(OC(=O)c3ccco3)cc21	27.6	14.1	30.3	13.9	22.9	x	x
Cc1nc(N)sc1-c1csc(Nc2cccc(O)c2)n1	-3.5	-1.1	6.7	-5.8	-0.8	x	x
O=C(Nc1ccc(Cl)cc1)N(Cc1cccs1)Cc1cccs1	10.1	57.2*	46.8	2.2	47.2*	41.0*	-16.8
Nc1ccc(Br)c2cccnc12	13.9	14.9	-6.8	x	23.6	x	x
O=C(CSC(=S)N1CCOCC1)c1cc2ccccc2oc1=O	-1.6	26.7	48.3	11.4	0.8	x	x
